# Experiment: binders of probe aFST on microarray, primary screen, stem cell growth factor project, biochemical, small-molecule microarray, fluorescence 635/667 (AID 1086);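 note: score merges 667 nm fluorescence with signal-to-noise of each printed compound spot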
# Conditions: higher = more signal
row,SMILES,composite z-score
1,COC(=O)c1ccc(OC)c(/C=C\CC(CCc2ccccc2)OC(C)=O)c1 (stereo not given),-0.458
2,C[N+](C)(C)CCCC[C@@H]1NC(=O)[C@H]2C[C@@H](C(=O)NCCCCCCN)[C@@H](c3cccc(OCCO)c3)N2C1=O,0.592
3,C/C=C/[C@@H](CCn1cc([C@H](O)c2ccccc2)nn1)[Si](C)(C)c1ccc(OC)cc1,-1.12
4,CCCCCCCCCCC(O)C1C=CC2C(=O)NC(=O)C2N1Nc1ccccn1 (stereo not given),0.0124
5,COC(=O)[C@@]1(Cc2ccc(F)cc2)[C@H]2c3cc(C(=O)N(C)C)n(CCSCCO)c3C[C@H]2CN1C(=O)c1ccccc1,0.568
6,CC1CC/C=C\[C@H]2OC34C=CCN(Cc5ccccc5)C(=O)[C@H]3N(CCO)C(=O)[C@@H]4C2C(=O)O1 (stereo not given in full),-0.253
7,C=C(COC)C(=O)CC[C@H](OC(=O)c1ccccc1-c1ccccc1C(=O)O)c1ccc(OCCO)cc1,0.347
8,C=CCC(OC(C)=O)[C@@H]1[C@@H](N(Cc2cc3ccccc3o2)C(=O)Cc2ccc(OC)cc2)c2cc(OCCCO)ccc2N1C(=O)c1ccc(-c2ccccc2)cc1 (stereo not given in full),0.182
9,CC1CC/C=C\[C@H]2OC34C=CCN(c5ccc(Cl)cc5)C(=O)[C@H]3N(C(CO)C(C)C)C(=O)[C@]4(C)C2C(=O)O1 (stereo not given in full),-0.637
10,O=C1O[C@@H](c2ccccc2)[C@@H](c2ccccc2)N2[C@@H](c3ccc(O)cc3)[C@]3(C(=O)Nc4ccc(C#CC5(O)CCCCCC5)cc43)[C@@H](C(=O)N3CCN(c4ncccn4)CC3)[C@H]12,0.204
11,CC[C@@H]1[C@@H]2C3C(=O)N(CC)C(=O)C3CC(=O)[C@@H]2[C@H](c2ccc(C)cc2)N1S(=O)(=O)c1ccc(C)cc1 (stereo not given in full),0.635
12,COCCOC(=O)N1C(=O)[C@@]2(c3cc(C#CCCO)ccc31)[C@H](C(=O)NC[C@H](O)c1ccccc1)[C@H]1C(=O)O[C@H](c3ccccc3)[C@H](c3ccccc3)N1[C@@H]2c1ccccc1OCCO,0.62
13,C=CCOC(=O)[C@@H]1[C@H]2C(=O)O[C@H](c3ccccc3)[C@H](c3ccccc3)N2[C@H](c2ccc(OCCOC(=O)[C@@H]3C[C@@H]4C(=O)N[C@@H](CCCCNC(C)=O)C(=O)N4[C@@H]3c3ccc(O)cc3)cc2)[C@@]12C(=O)Nc1ccc(I)cc12,0.4
14,CC(C)CCC[C@@H](C)[C@H]1CC[C@@]2(C)C3=C(CC[C@]12C)[C@@]1(C)CC[C@H](OC(=O)c2ccc(N)cc2)C(C)(C)C1CC3 (stereo not given in full),0.0576
15,CCCN1C(=O)[C@@H]2Cc3c([nH]c4ccccc34)[C@@H](c3cccc(O)c3)N2C1=O,-0.0001
16,C=CCN1C(=O)[C@@]2(O[C@@H](CCn3cc([C@H](O)c4ccccc4)nn3)[C@H]([Si](C)(C)c3ccc(OC)cc3)[C@H]2C)c2cc(NC(=O)c3ccc(OC)cc3)ccc21,0.101
17,COc1ccc([Si](C)(C)[C@@H]2[C@@H](CC(=O)N(CCO)Cc3ccccc3)O[C@]3(C(=O)N(Cc4ccc(N5CCOC5=O)cc4)c4ccccc43)[C@H]2C)cc1,0.389
18,COCCOC(=O)N1C(=O)[C@@]2(c3cc(C#Cc4ccc(OC)cc4)ccc31)[C@H](C(=O)N1CCc3cc(OC)c(OC)cc3C1)[C@H]1C(=O)O[C@H](c3ccccc3)[C@H](c3ccccc3)N1[C@@H]2c1ccc(O)cc1,-0.0689

row,SMILES,composite z-score
1,CC(C)CNC(=O)[C@@]1(C)c2ccccc2C(=O)N(Cc2ccccc2)[C@H]1c1ccc(CO)cc1,0.267
2,COc1ccccc1CN1C(=O)c2ccccc2[C@](Cc2ccccc2I)(C(=O)NCCN2CCOCC2)[C@@H]1c1ccc(CO)cc1,1.08
3,CCCCCCC#C[Si](O[C@H](c1ccccc1)c1cn(Cc2cccc(Cl)c2)nn1)(C(C)C)C(C)C,-0.0431
4,COc1ccc([Si](C)(C)[C@@H]2[C@@H](CCO)O[C@]3(C(=O)N(Cc4ccccc4)c4ccc(N5CCCCC5=O)cc43)[C@H]2C)cc1,0.566
5,COC(=O)[C@@]1(Cc2ccc(F)cc2)[C@@H]2[C@@H](CC(=O)[C@H]2CC(=O)C(=O)N2CCCC2)CN1C(=O)c1ccccc1,1.61
6,COCCOC(=O)N1C(=O)[C@@]2(c3cc(C#CCCO)ccc31)[C@H](c1ccc(OCCO)cc1)N1[C@H](c3ccccc3)[C@H](c3ccccc3)OC(=O)[C@H]1[C@@H]2C(=O)N1CCc2cc(OC)c(OC)cc2C1,0.159
7,C=CC[C@]1(C(=O)NCC(O)CO)N=C(c2ccc(OCCCO)cc2)O[C@H]1c1ccccc1N=[N+]=[N-] (stereo not given in full),0.375
8,O=C(O)[C@]1(CCS(=O)(=O)c2ccccc2)N=C(c2ccc(OCCCO)cc2)O[C@@H]1c1ccccc1,0.914
9,[N-]=[N+]=NCc1ccccc1C[C@]1(C(=O)NCCN2CCOCC2)COC(c2ccc(OCCCO)cc2)=N1,0.817
10,CC(C)C[C@@H]1NC(=O)[C@@H]2C[C@H](C(=O)NCc3ccc(F)cc3)[C@H](c3ccc(O)cc3)N2C1=O,-0.512
11,C=CCNC(=O)[C@H]1[C@@H]2C(=O)O[C@@H](c3ccccc3)[C@@H](c3ccccc3)N2[C@@H](c2ccc(O)cc2)[C@]12C(=O)N(C(=O)OCCOC)c1ccc(C#CC3(O)CCCCCC3)cc12,0.229
12,COCCOC(=O)N1C(=O)[C@@]2(c3cc(C#CCC(C(=O)OC)C(=O)OC)ccc31)[C@H](C(=O)N1CCCCCCC1)[C@H]1C(=O)O[C@H](c3ccccc3)[C@H](c3ccccc3)N1[C@@H]2c1ccc(O)cc1,2.37
13,O=[N+]([O-])c1ccc(C[n+]2ccc(-c3ccc(CO)cc3)cc2)o1,0.273
14,CN1C(=O)C2C=CC(C(O)COCc3ccccc3)N(Nc3ccccc3)C2C1=O (stereo not given),0.486
15,COC(=O)[C@@]1(Cc2ccc(OC)cc2)[C@H]2c3cc(C(=O)N4CCCC4)n(CCc4ccc(O)c(OC)c4)c3C[C@H]2CN1C(=O)c1ccccc1,0.603
16,C=C(CCCC)/C(=C/C[C@H](OC(=O)c1ccncc1)c1ccc(CO)o1)c1cc(C(=O)OC)ccc1OC,0.381
17,C[C@@H]1ON(c2ccccc2)[C@H](c2ccccc2)[C@H]1C(=O)N1C(=O)OC[C@H]1Cc1ccccc1,0.138
